The source of these data is the supplement of paper PMC8728848.

This excerpt belongs to a sample that is enriched for the strongest signals.

Holding throughout (assay): glycan array binding signal (z-score within array); higher = stronger binding
What all share (details): glycan notation: IUPAC condensed, linker removed

In test [1] the target is Kdn(a2-3)Gal(b1-4)[Fuc(a1-3)]GlcNAc. In a few lines: (§1)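 Columns mapping to the same glycan were averaged after glycan names were converted to IUPAC-condensed notation. The data come from 3228 arrays in the Consortium for Functional Glycomics database, limited to those with an available protein sequence. Binding is reported as a within-array Z-score averaged across arrays of one protein sequence and across linkers.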

The next test has as its target Kdn(a2-6)Gal(b1-4)GlcNAc. In a few lines:
as §1

The target of another test is Man(b1-4)GlcNAc. The method, boiled down: as §1
A further test concerns the target Neu5Ac(a2-3)Gal. The method, boiled down:
as §1

The target of test [2] is Neu5Ac(a2-3)Gal(b1-4)GlcNAc(b1-2)Man(a1-3)[GlcNAc(b1-4)][Neu5Ac(a2-3)Gal(b1-4)GlcNAc(b1-2)Man(a1-6)]Man(b1-4)GlcNAc(b1-4)GlcNAc. In a few lines:
as §1

The target of test [3] is Neu5Ac(a2-3)Gal(b1-4)GlcNAc(b1-3)Gal(b1-4)GlcNAc(b1-6)[Gal(b1-3)]GalNAc. In a few lines:
as §1

The target in test [4] is Neu5Ac(a2-3)Gal(b1-4)GlcNAc(b1-3)GalNAc. The method, boiled down: as §1
Test [5] addresses Neu5Ac(a2-3)Gal(b1-4)[Fuc(a1-3)]GlcNAc(b1-3)Gal. The method, boiled down:
as §1

Another test deals with Neu5Ac(a2-3)GalNAc. In a few lines: as §1
In test [6] the target is Neu5Ac(a2-6)Gal(b1-4)GlcNAc(b1-2)Man(a1-3)[Neu5Ac(a2-3)Gal(b1-4)GlcNAc(b1-2)Man(a1-6)]Man(b1-4)GlcNAc(b1-4)GlcNAc. The method, boiled down: as §1
The target of another test is Neu5Ac(a2-6)GalNAc. In a few lines:
as §1

For test [7], the target named is Neu5Ac(a2-8)Neu5Ac(a2-3)Gal(b1-3)GalNAc(b1-4)[Neu5Ac(a2-3)]Gal(b1-4)Glc. In a few lines:
as §1

Test [8] deals with Neu5Ac(a2-8)Neu5Ac(a2-8)Neu5Ac(a2-8)Neu5Ac(a2-3)[GalNAc(b1-4)]Gal(b1-4)Glc. In a few lines:
as §1

The target in test [9] is Neu5Gc(a2-3)Gal(b1-4)GlcNAc. The method, boiled down: as §1

B1: EULS2 M3 (Oryza sativa) (protein)
chain: MVYCRANPNYAMTARNGAVVLAPANPKDEYQHWIKDMRWSTSIKDEEGYPAFALVNKATGQAIKHSLGQSHPVRLVPYNPEVMDESVLWTESRDVGNGFRCIRMVNNIYLNFDAFHGDKYHGGVRDGTDIVLWKLCEGDSLRWKIQPYYILEQKLISEEDLNSAVDHHHHHH
Regarding B1, the “glycan array binding signal (z-score)” value in test [1] was 0.28; with Kdn(a2-6)Gal(b1-4)GlcNAc, -0.599; with Man(b1-4)GlcNAc, 0.117; with Neu5Ac(a2-3)Gal, -1.29; in test [2], -0.414; in test [3] it was -0.345. The “glycan array binding signal (z-score)” value was -0.286 in test [4]; 0.557 in [5]; -0.085 with Neu5Ac(a2-3)GalNAc; -0.391 in test [6]; -0.8 with Neu5Ac(a2-6)GalNAc; 1.61 in test [7]. The “glycan array binding signal (z-score)” value in test [8] was -0.424; in [9] it was 0.145.
